Measurements reported in PubChem BioAssay AID1159580 (chemical genetic matrix, 2015).
Among all 5,500 compounds or so, about 2,000 (36%) were called active. Inconclusive results (about 18%) are left out. This is one part of the list. A number with no mark means an inactive call. No stated cut-off is given here; in the data, active means normalized growth mostly below about 0.91 (no sharp cut-off); inconclusive means no clear call, values can overlap the other calls; inactive means mostly above about 0.92.

Assay: chemical genetic growth profiling, strain panel (AID 1159580);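 further: tested at 20 µM; growth read once vehicle control cultures reached saturation at 30 °C; 1 = growth at the plate median or of vehicle wells; lower values mean less growth of the strain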
Conditions: growth OD

**Q.** With `COc1ccc2c(c1)OC[C@@H](Cc1ccc(OC)c(OC)c1)[C@@H]2O` as the molecule, how does the normalized growth (S. cerevisiae deletion strains, locus YJR075W, strain HOC1, active compounds read low) read?
**A.** 0.951

**Q.** And the normalized growth (S. cerevisiae deletion strains, locus YKL009W, strain mrt4, active compounds read low)?
**A.** 0.985

**Q.** What about the normalized growth (S. cerevisiae deletion strains, locus YKL068W, active compounds read low) of the same molecule?
**A.** 0.988

**Q.** And the normalized growth (S. cerevisiae deletion strains, locus YKL085W, strain MDH1 (second series), active compounds read low)?
**A.** 0.956

**Q.** What about the normalized growth (S. cerevisiae deletion strains, locus YKL085W, strain MDH1, active compounds read low) of the same molecule?
**A.** 0.956

**Q.** What about the normalized growth (S. cerevisiae deletion strains, locus YKL160W, strain elf1, active compounds read low) of the same molecule?
**A.** 1

**Q.** What about the normalized growth (S. cerevisiae deletion strains, locus YKL190W, strain CNB1, active compounds read low) of the same molecule?
**A.** 1

**Q.** What about the normalized growth (S. cerevisiae deletion strains, locus YKR001C, strain vps1, active compounds read low) of the same molecule?
**A.** 0.892 (active)

**Q.** And the normalized growth (S. cerevisiae deletion strains, locus YKR026C, strain gcn3, active compounds read low)?
**A.** 0.992

**Q.** What about the normalized growth (S. cerevisiae deletion strains, locus YKR091W, strain srl3, active compounds read low) of the same molecule?
**A.** 0.988

**Q.** And the normalized growth (S. cerevisiae deletion strains, locus YLL001W, strain dnm1, active compounds read low)?
**A.** 0.99

**Q.** What about the normalized growth (S. cerevisiae deletion strains, locus YLL026W, active compounds read low) of the same molecule?
**A.** 0.995

**Q.** What about the normalized growth (S. cerevisiae deletion strains, locus YLL041C, strain sdh2, active compounds read low) of the same molecule?
**A.** 0.989

**Q.** What about the normalized growth (S. cerevisiae deletion strains, locus YLR027C, strain aat2, active compounds read low) of the same molecule?
**A.** 0.989

**Q.** And the normalized growth (S. cerevisiae deletion strains, locus YLR039C, strain RIC1, active compounds read low)?
**A.** 0.749

**Q.** What about the normalized growth (S. cerevisiae deletion strains, locus YLR058C, strain SHM2, active compounds read low) of the same molecule?
**A.** 0.997

**Q.** And the normalized growth (S. cerevisiae deletion strains, locus YLR102C, strain apc9, active compounds read low)?
**A.** 0.987

**Q.** What about the normalized growth (S. cerevisiae deletion strains, locus YLR113W, strain HOG1, active compounds read low) of the same molecule?
**A.** 0.875

**Q.** What about the normalized growth (S. cerevisiae deletion strains, locus YLR221C, strain rsa3, active compounds read low) of the same molecule?
**A.** 1.01

**Q.** And the normalized growth (S. cerevisiae deletion strains, locus YLR258W, strain gsy2, active compounds read low)?
**A.** 0.979

**Q.** What about the normalized growth (S. cerevisiae deletion strains, locus YLR262C, strain YPT6 (second series), active compounds read low) of the same molecule?
**A.** 0.831 (active)

**Q.** What about the normalized growth (S. cerevisiae deletion strains, locus YLR262C, strain YPT6, active compounds read low) of the same molecule?
**A.** 0.805

**Q.** And the normalized growth (S. cerevisiae deletion strains, locus YLR268W, strain sec22, active compounds read low)?
**A.** 0.999

**Q.** What about the normalized growth (S. cerevisiae deletion strains, locus YLR320W, strain mms22, active compounds read low) of the same molecule?
**A.** 0.971

**Q.** And the normalized growth (S. cerevisiae deletion strains, locus YLR330W, strain CHS5, active compounds read low)?
**A.** 0.993

**Q.** What about the normalized growth (S. cerevisiae deletion strains, locus YLR342W, strain FKS1 (second series), active compounds read low) of the same molecule?
**A.** 0.958

**Q.** What about the normalized growth (S. cerevisiae deletion strains, locus YLR342W, strain FKS1, active compounds read low) of the same molecule?
**A.** 0.973

**Q.** And the normalized growth (S. cerevisiae deletion strains, locus YLR357W, strain rsc2, active compounds read low)?
**A.** 0.998

**Q.** What about the normalized growth (S. cerevisiae deletion strains, locus YLR370C, strain arc18, active compounds read low) of the same molecule?
**A.** 1

**Q.** What about the normalized growth (S. cerevisiae deletion strains, locus YLR371W, strain rom2, active compounds read low) of the same molecule?
**A.** 0.985

**Q.** What about the normalized growth (S. cerevisiae deletion strains, locus YLR384C, strain iki3, active compounds read low) of the same molecule?
**A.** 0.982

**Q.** What about the normalized growth (S. cerevisiae deletion strains, locus YLR418C, strain cdc73, active compounds read low) of the same molecule?
**A.** 1.01

**Q.** And the normalized growth (S. cerevisiae deletion strains, locus YML016C, strain PPZ1, active compounds read low)?
**A.** 1

**Q.** And the normalized growth (S. cerevisiae deletion strains, locus YML032C, strain rad52, active compounds read low)?
**A.** 0.981

**Q.** What about the normalized growth (S. cerevisiae deletion strains, locus YML120C, strain ndi1, active compounds read low) of the same molecule?
**A.** 0.986

**Q.** And the normalized growth (S. cerevisiae deletion strains, locus YML124C, strain tub3, active compounds read low)?
**A.** 0.988

**Q.** What about the normalized growth (S. cerevisiae deletion strains, locus YMR058W, strain fet3, active compounds read low) of the same molecule?
**A.** 1.01

**Q.** And the normalized growth (S. cerevisiae deletion strains, locus YMR078C, strain ctf18, active compounds read low)?
**A.** 0.986

**Q.** What about the normalized growth (S. cerevisiae deletion strains, locus YMR125W, strain sto1, active compounds read low) of the same molecule?
**A.** 1.01

**Q.** And the normalized growth (S. cerevisiae deletion strains, locus YMR129W, active compounds read low)?
**A.** 0.985

**Q.** And the normalized growth (S. cerevisiae deletion strains, locus YMR205C, strain PFK2, active compounds read low)?
**A.** 0.955

**Q.** And the normalized growth (S. cerevisiae deletion strains, locus YMR223W, strain ubp8, active compounds read low)?
**A.** 0.987

**Q.** What about the normalized growth (S. cerevisiae deletion strains, locus YMR231W, strain pep5, active compounds read low) of the same molecule?
**A.** 0.987

**Q.** And the normalized growth (S. cerevisiae deletion strains, locus YMR263W, strain SAP30, active compounds read low)?
**A.** 1.01

**Q.** And the normalized growth (S. cerevisiae deletion strains, locus YMR307W, strain GAS1, active compounds read low)?
**A.** 0.945

**Q.** What about the normalized growth (S. cerevisiae deletion strains, locus YNL067W, strain RPL9B, active compounds read low) of the same molecule?
**A.** 1.01

**Q.** What about the normalized growth (S. cerevisiae deletion strains, locus YNL071W, strain lat1, active compounds read low) of the same molecule?
**A.** 0.994

**Q.** And the normalized growth (S. cerevisiae deletion strains, locus YNL128W, strain TEP1, active compounds read low)?
**A.** 1.01

**Q.** What about the normalized growth (S. cerevisiae deletion strains, locus YNL153C, strain GIM3, active compounds read low) of the same molecule?
**A.** 1.01

**Q.** What about the normalized growth (S. cerevisiae deletion strains, locus YNL183C, strain NPR1, active compounds read low) of the same molecule?
**A.** 0.933

**Q.** And the normalized growth (S. cerevisiae deletion strains, locus YNL209W, strain ssb2, active compounds read low)?
**A.** 1.01

**Q.** And the normalized growth (S. cerevisiae deletion strains, locus YNL233W, strain BNI4, active compounds read low)?
**A.** 0.978

**Q.** And the normalized growth (S. cerevisiae deletion strains, locus YNL248C, strain rpa49, active compounds read low)?
**A.** 1.01

**Q.** And the normalized growth (S. cerevisiae deletion strains, locus YNL250W, strain rad50, active compounds read low)?
**A.** 1

**Q.** What about the normalized growth (S. cerevisiae deletion strains, locus YNL271C, strain bni1, active compounds read low) of the same molecule?
**A.** 0.992

**Q.** And the normalized growth (S. cerevisiae deletion strains, locus YNL298W, strain CLA4, active compounds read low)?
**A.** 0.992

**Q.** What about the normalized growth (S. cerevisiae deletion strains, locus YNL307C, strain MCK1, active compounds read low) of the same molecule?
**A.** 0.953

**Q.** What about the normalized growth (S. cerevisiae deletion strains, locus YNL322C, strain KRE1 (second series), active compounds read low) of the same molecule?
**A.** 0.967

**Q.** What about the normalized growth (S. cerevisiae deletion strains, locus YNL322C, strain KRE1, active compounds read low) of the same molecule?
**A.** 0.999

**Q.** And the normalized growth (S. cerevisiae deletion strains, locus YNR049C, strain mso1, active compounds read low)?
**A.** 0.99

**Q.** And the normalized growth (S. cerevisiae deletion strains, locus YNR052C, strain pop2, active compounds read low)?
**A.** 0.977

**Q.** What about the normalized growth (S. cerevisiae deletion strains, locus YOL006C, strain TOP1, active compounds read low) of the same molecule?
**A.** 0.993

**Q.** What about the normalized growth (S. cerevisiae deletion strains, locus YOL147C, strain pex11, active compounds read low) of the same molecule?
**A.** 0.985

**Q.** What about the normalized growth (S. cerevisiae deletion strains, locus YOR001W, strain rrp6, active compounds read low) of the same molecule?
**A.** 1.01

**Q.** What about the normalized growth (S. cerevisiae deletion strains, locus YOR061W, strain CKA2, active compounds read low) of the same molecule?
**A.** 1

**Q.** What about the normalized growth (S. cerevisiae deletion strains, locus YOR069W, strain VPS5, active compounds read low) of the same molecule?
**A.** 0.992

**Q.** What about the normalized growth (S. cerevisiae deletion strains, locus YOR070C, strain gyp1, active compounds read low) of the same molecule?
**A.** 0.998

**Q.** And the normalized growth (S. cerevisiae deletion strains, locus YOR080W, strain dia2, active compounds read low)?
**A.** 0.974

**Q.** And the normalized growth (S. cerevisiae deletion strains, locus YOR083W, strain WHI5, active compounds read low)?
**A.** 0.987

**Q.** And the normalized growth (S. cerevisiae deletion strains, locus YOR106W, strain vam3, active compounds read low)?
**A.** 1.02

**Q.** What about the normalized growth (S. cerevisiae deletion strains, locus YOR136W, strain idh2, active compounds read low) of the same molecule?
**A.** 0.991

**Q.** What about the normalized growth (S. cerevisiae deletion strains, locus YOR144C, strain elg1, active compounds read low) of the same molecule?
**A.** 0.987

**Q.** What about the normalized growth (S. cerevisiae deletion strains, locus YOR184W, strain ser1, active compounds read low) of the same molecule?
**A.** 0.952

**Q.** What about the normalized growth (S. cerevisiae deletion strains, locus YOR231W, strain MKK1, active compounds read low) of the same molecule?
**A.** 0.976

**Q.** What about the normalized growth (S. cerevisiae deletion strains, locus YOR265W, strain rbl2, active compounds read low) of the same molecule?
**A.** 1.01

**Q.** And the normalized growth (S. cerevisiae deletion strains, locus YOR270C, strain vph1, active compounds read low)?
**A.** 1.01

**Q.** What about the normalized growth (S. cerevisiae deletion strains, locus YOR290C, strain snf2, active compounds read low) of the same molecule?
**A.** 1

**Q.** What about the normalized growth (S. cerevisiae deletion strains, locus YOR316C, strain cot1, active compounds read low) of the same molecule?
**A.** 0.99

**Q.** And the normalized growth (S. cerevisiae deletion strains, locus YPL051W, strain arl3, active compounds read low)?
**A.** 0.982

**Q.** And the normalized growth (S. cerevisiae deletion strains, locus YPL055C, strain LGE1, active compounds read low)?
**A.** 0.996

**Q.** And the normalized growth (S. cerevisiae deletion strains, locus YPL078C, strain atp4, active compounds read low)?
**A.** 1.01

**Q.** And the normalized growth (S. cerevisiae deletion strains, locus YPL106C, strain sse1, active compounds read low)?
**A.** 0.99

**Q.** And the normalized growth (S. cerevisiae deletion strains, locus YPL240C, strain hsp82, active compounds read low)?
**A.** 0.995

**Q.** And the normalized growth (S. cerevisiae deletion strains, locus YPL241C, strain CIN2, active compounds read low)?
**A.** 0.998

**Q.** And the normalized growth (S. cerevisiae deletion strains, locus YPL256C, strain CLN2, active compounds read low)?
**A.** 0.983

**Q.** What about the normalized growth (S. cerevisiae deletion strains, locus YPR119W, strain clb2, active compounds read low) of the same molecule?
**A.** 0.983

**Q.** And the normalized growth (S. cerevisiae deletion strains, locus YPR141C, strain kar3, active compounds read low)?
**A.** 0.995

**Q.** What about the normalized growth (S. cerevisiae deletion strains, locus YPR163C, strain tif3, active compounds read low) of the same molecule?
**A.** 0.995

**Q.** And the normalized growth (S. cerevisiae deletion strains, locus YPR167C, strain met16, active compounds read low)?
**A.** 0.985

**Q.** And the normalized growth (S. cerevisiae deletion strains, strain wtn01, active compounds read low)?
**A.** 0.982

**Q.** What about the normalized growth (S. cerevisiae strains, strain wild type, active compounds read low) of the same molecule?
**A.** 1.01
